According to the supplement of paper PMC12669797:
Counter-ions that a name gives are not always drawn. ± gives the standard deviation of the averaged measurements.

Assays:
ES2 = assay: cell viability relative to DMSO control (MTS) (fraction of DMSO control); higher = more viable cells / less growth inhibition; details: 10 µM; 48 h
Method in brief: (§1)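 A 367-compound […] library was tested at a final concentration of 10 µM on TOV-21G and ES2 clear cell carcinoma cells (5000 cells per well, 96-well plates, pre-grown 24 h), with control wells receiving vehicle only. Following 48 h of exposure, CellTiter 96 AQueous One Solution was used as the manufacturer directs. This MTS assay gives cell viability as a fraction of the vehicle control.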

TOV-21G = assay: as above; details: 10 µM; 48 h
Method in brief: as §1

| Structure (SMILES) | cell viability (ES2) | cell viability (TOV-21G) |
| --- | --- | --- |
| CCOC(=O)C(C)(C)Oc1ccc(Cl)cc1 [Clofibrate] | 1.35 | 1.03 |
| COc1cc2c(cc1OC)-c1[nH]nc(Nc3cccc(F)c3)c1C2 [PDGF receptor tyrosine kinase inhibitor IV] | 0.288 | 0.297 |
| NC1=N/C(=C2/CCNC(=O)c3[nH]ccc32)C(=O)N1 [Debromohymenialdisine (DBH)] | 1.25 | 1.12 |
| CNC(=O)[C@H](Cc1c[nH]c2ccccc12)NC(=O)[C@@H](CC(=O)NO)CC(C)C | 1.02 | 0.959 |
| Cn1nnc2c(C(N)=O)ncn2c1=O [temozolomide] | 1.2 | 1.12 |
| Cc1cc(Nc2cc(N3CCN(C)CC3)nc(/C=C/c3ccccc3)n2)n[nH]1 | 0.534 | 0.289 |
| CSc1ccc(/C=C2/C(C)=C(CC(=O)O)c3cc(F)ccc32)cc1 [Sulindac sulfide] | 1.38 | 1.3 |
| Cc1cnc(-c2cnc(NCCNc3ccc(C#N)cn3)nc2-c2ccc(Cl)cc2Cl)[nH]1 | 1.05 | 0.888 |
| N#C/C(=C(/N)Sc1ccccc1N)c1cccc(C(O)c2ccncc2)c1 (configuration not stated) [MEK inhibitor I] | 0.866 | 0.898 |
| O=C(CCCCCCC(=O)Nc1ccccc1)NO [vorinostat] | 0.38 | 0.388 |
| Nc1[nH]nc2nnc(-c3c(-c4ccccc4)nn4ccccc34)cc12 [ERK inhibitor II] | 0.847 | 0.734 |
| Ic1cccc(CSc2nnc(-c3ccncc3)o2)c1 [GSK-3 inhibitor II] | 1.09 | 1.19 |
| O=Cc1ccc(N2CCOCC2)cc1O | 1.07 | 0.993 |
| CC(C)n1nc(-c2cc3cc(O)ccc3[nH]2)c2c(N)ncnc21 [Torkinib] | 0.417 | 0.38 |
| CCCCC(=O)Oc1ccccc1C(=O)O [Valeryl salicylate] | 0.917 | 1.01 |
| CCNCCCNCCCCNCCCNCC [N1,N12-Diethylspermine (BESpm)] | 1 | 0.731 |
| Fc1ccc(Cl)cc1-c1nc(Nc2ccncc2)c2nccnc2n1 | 0.645 | 1.08 |
| Oc1nc(-c2ccc(C(F)(F)F)cc2)nc2c1CSCC2 | 0.961 | 1.1 |

| Structure (SMILES) | cell viability (ES2) | cell viability (TOV-21G) |
| --- | --- | --- |
| CC1(C)CCC(C)(C)c2cc(NC(=O)c3ccc(C(=O)O)cc3)ccc21 [tamibarotene] | 1.16 | 1.49 |
| CC[C@@]1(O)C[C@H](O[C@H]2C[C@H](N(C)C)[C@H](O[C@H]3C[C@H](O)[C@H](O[C@H]4CCC(=O)[C@H](C)O4)[C@H](C)O3)[C@H](C)O2)c2c(cc3c(c2O)C(=O)c2c(O)cccc2C3=O)[C@H]1C(=O)OC [Aclarubicin] | 0.6 | 0.385 |
| Cc1cccc(-c2nn3c(c2-c2ccnc4ccc(C(N)=O)cc24)CCC3)n1 | 0.988 | 1.02 |
| CC(C)C[C@@H](C=O)NC(=O)[C@H](CC(C)C)NC(=O)[C@H](CC(C)C)NC(=O)OCc1ccccc1 | 0.298 | 0.255 |
| CC[C@H](C)C(=O)O[C@H]1C[C@@H](C)C=C2C=C[C@H](C)[C@H](CC[C@@H]3C[C@@H](O)CC(=O)O3)[C@H]21 [Lovastatin] | 0.595 | 0.792 |
| NNCCc1ccccc1 [Phenelzine] | 1.13 | 1.25 |
| Cc1ccc(-c2cn3c4c(sc3n2)CCCC4)cc1 [Pifithrin-a (cyclic)] | 1.03 | 1.11 |
| CC1=Nc2ccc(Cl)cc2S(=O)(=O)N1 [Diazoxide] | 0.816 | 0.996 |
| O=C(Nc1cccc(NC(=O)c2cccc(O)c2O)c1)c1cccc(O)c1O | 0.614 | 0.302 |
| O=C(O)c1cc(NCc2cc(O)ccc2O)ccc1O [Lavendustin C] | 1.36 | 1.17 |
| O=C1NC(=O)c2c1c1c3ccccc3[nH]c1n1cncc21 [isogranulatimide] | 1.12 | 1.47 |
| N#C/C(=C\c1ccc2oc(=O)[nH]c2c1)C(=O)c1ccc(O)c(O)c1 | 0.972 | 1.13 |
| CCN1/C(=C/C(C)=O)Sc2ccc(OC)cc21 | 0.857 | 1.01 |
| CC(C)c1cc(/C=C(\C#N)C(=O)NCCCc2ccccc2)cc(C(C)C)c1O | 1.3 ± 0.21 | 0.938 ± 0.063 |
| CNCCCN1c2ccccc2CCc2ccccc21 [desipramine hydrochloride] | 0.954 | 0.745 |
| COc1ccc(Cn2ccc3ccc(C(=O)NO)cc32)cc1 | 0.928 | 0.919 |
| Cc1cccc(-c2nn(C(=S)Nc3ccccc3)cc2-c2ccnc3ccccc23)n1 | 0.872 | 1.01 |
| CC(C)c1ccc2c(c1)c(SC(C)(C)C)c(CC(C)(C)C(=O)O)n2Cc1ccc(Cl)cc1 | 1.06 | 0.959 |
